PubChem BioAssay AID1259318 (Sanford-Burnham Center for Chemical Genomics, 2017)
In all, about 370,000 compounds went through this assay and about 3,000 (0.81%) were called active. Shown is part of a subset that was picked to be rich in actives. A number with no mark means an inactive call.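 The calls were made as follows: active = activity above about 14% (limit read from the data; passing the limit was not always enough); inactive = the rest.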

target: Nuclear receptor subfamily 1 group D member 1 (Homo sapiens) (UniProt P20393); experiment: Rev-erbα–DNA interaction modulation – biochemical, FITC-DNA, fluorescence polarization, uHTS, primary screen (AID 1259318); settings: Rev-erbα–FITC-DNA binding, 90 min, at 10 µM, active compounds read high;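 also: 0% = DMSO wells with 35 nM protein and 100% = DMSO wells with 750 nM protein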
Sequence (P20393 whole entry, looked up): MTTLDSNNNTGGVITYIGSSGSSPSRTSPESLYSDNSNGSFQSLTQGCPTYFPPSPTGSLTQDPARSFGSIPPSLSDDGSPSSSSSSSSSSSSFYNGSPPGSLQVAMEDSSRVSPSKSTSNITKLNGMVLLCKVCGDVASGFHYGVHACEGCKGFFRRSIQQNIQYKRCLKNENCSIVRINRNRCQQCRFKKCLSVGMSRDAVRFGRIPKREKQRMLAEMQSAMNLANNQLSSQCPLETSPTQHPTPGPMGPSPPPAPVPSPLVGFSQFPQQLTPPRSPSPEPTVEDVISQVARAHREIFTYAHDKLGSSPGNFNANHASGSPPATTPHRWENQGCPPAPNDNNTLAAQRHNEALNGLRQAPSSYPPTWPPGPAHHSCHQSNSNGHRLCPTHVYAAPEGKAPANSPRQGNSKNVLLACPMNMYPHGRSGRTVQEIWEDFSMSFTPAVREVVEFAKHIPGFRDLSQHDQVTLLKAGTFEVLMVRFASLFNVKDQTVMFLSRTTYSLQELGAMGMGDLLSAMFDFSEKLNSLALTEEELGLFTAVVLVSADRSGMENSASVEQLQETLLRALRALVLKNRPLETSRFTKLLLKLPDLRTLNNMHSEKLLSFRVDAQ

**Q.** For `COc1cc(C(=O)OCc2cc(=O)n3ccsc3n2)ccc1OC(C)C`, which activity is on record?
**A.** Its activity is -8.61%.

**Q.** How did the activity turn out when `CC(=O)c1ccc(S(=O)(=O)N2CCN(c3nc4c(C)c(C)ccc4cc3C#N)CC2)cc1` was run?
**A.** The activity was 223% (active).

**Q.** How did the activity turn out when `COCCN1C2=C(COC(C)(C)C2)C(=S)NC1c1ccccc1` (stereo not drawn) was run?
**A.** Its activity is 1.37%.

**Q.** How did the activity turn out when `COC(=O)CN1C(=O)C(C)(C)Oc2ccc(C(=O)Nc3cccc(OC)c3)cc21` was run?
**A.** The activity was 6.32%.

**Q.** Which activity does the source give for `CC1(C)OC[C@@H](COC(=O)CCc2ccc(OC[C@@H](O)CNCCNC(=O)N3CCOCC3)cc2)O1` here?
**A.** Its activity is 0.02%.

**Q.** `COc1ccccc1N1CCN(CC(=O)Nc2ccnn2C2CCCC2)CC1` was tested. Which activity did it give?
**A.** Its activity is 15.8% (active).

**Q.** How did the activity turn out when `O=C(COC(=O)c1cccc(Cl)c1)NC1CCCCCCC1` was run?
**A.** The activity was -7.98%.

**Q.** Which activity does the source give for `COC(=O)C1=C(C)N(Cc2ccccc2C(F)(F)F)C(=NCc2ccc(OC)cc2)NC1c1cccc(C(F)(F)F)c1` (stereo not drawn) here?
**A.** The activity was 3.37%.

**Q.** With `COC(=O)[C@]1(C)N[C@H](c2ccc(-c3ccc(Cl)c(Cl)c3)cc2)[C@@H]2C(=O)N(C)C(=O)[C@@H]21` as the molecule, how does the activity read?
**A.** Its activity is 2.33%.

**Q.** `CCOC(=O)c1c(C)[nH]c(C(=O)NCCN2CCOCC2)c1C` was tested. Which activity did it give?
**A.** Its activity is 1.96%.

**Q.** How did the activity turn out when `CCCCCCSc1ccc([C@@H]2[C@H]3C(=O)N(CC)C(=O)[C@H]3[C@]3(C(=O)OC)CCCCN23)cc1` was run?
**A.** The activity was -1.1%.

**Q.** `CCOC(=O)c1cc(-c2ccc(Cl)s2)nc2c1c(C)nn2C` was tested. Which activity did it give?
**A.** The activity was 11.4%.

**Q.** How did the activity turn out when `Cc1cc(Br)cn2c(Cc3ccccc3C(F)(F)F)c(-c3ccc(Cl)cc3)nc12` was run?
**A.** Its activity is 24.8% (active).

**Q.** With `CC(C)CCSc1ncnc2c1oc1nc3c(cc12)COC(C)(C)C3` as the molecule, how does the activity read?
**A.** Its activity is 0.04%.

**Q.** Which activity does the source give for `Fc1c(F)c(C(F)(F)F)c(F)c(F)c1N1CCN(c2ccc3nnc(C(F)(F)F)n3n2)CC1` here?
**A.** Its activity is 28.7% (active).

**Q.** How did the activity turn out when `COc1ccccc1NC(=O)COc1ccc(C(=O)OCC(=O)N(C(C)C)C(C)C)cc1OC` was run?
**A.** Its activity is 0.89%.

**Q.** With `CC(C)C(C)(C#N)NC(=O)CSc1nncn1-c1ccccc1` (stereo not drawn) as the molecule, how does the activity read?
**A.** The activity was 3.69%.

**Q.** How did the activity turn out when `COC(=O)[C@@]12C[C@@H](CC(=O)NCCCCc3ccccc3)C(=O)N(CCc3ccc(OC)c(OC)c3)C1=CCC(C)(C)C2` was run?
**A.** Its activity is 0.11%.

**Q.** With `C=CCN1[C@H](CC(C)C)COc2cccc(N3CCCC3)c2S1(=O)=O` as the molecule, how does the activity read?
**A.** The activity was 5.72%.

**Q.** How did the activity turn out when `COc1cc2c(cc1NC(=O)COC(=O)/C=C/c1ccccc1)oc1ccccc12` was run?
**A.** The activity was -1.34%.

**Q.** `CCc1ccc(S(=O)(=O)Nc2ccc(C)c(NS(C)(=O)=O)c2)cc1` was tested. Which activity did it give?
**A.** The activity was -7.94%.

**Q.** How did the activity turn out when `CCOC(=O)c1sc(=NC(=O)c2ccc(Br)cc2)n(C)c1C` was run?
**A.** Its activity is 51.4% (active).

**Q.** Which activity does the source give for `O=S1(=O)CC(N2CCN(Cc3ccccc3F)CC2)CN1Cc1cn(Cc2ccccc2)nn1` (stereo not drawn) here?
**A.** The activity was -7.27%.
